PubChem BioAssay (EPA / NIEHS)
Calls of active or inactive are those of the source. How the source made its calls: active means hit-call score of the fitted dose curve at least 0.9, where 1 is the maximum; inactive means score below 0.9.

Read-out: Urokinase-type plasminogen activator receptor (uPAR), PLAUR (gene 5329)
Assay: BSK_4H_uPAR: BioMAP Diversity Plus: 4H Assay for Urokinase-type plasminogen activator receptor (uPAR) Biomarker Activity (AID 2283030)
Details: primary human endothelial cells (HUVEC); actives raise or lower the signal
Method: BSK_4H is a cell-based, multiplexed-readout assay that uses umbilical vein endothelium, a human vascular primary cell, with measurements taken at 24 hours after chemical dosing in a 96-well plate.BSK_4HAR is an assay component measured in the BSK_4H assay. It measures uPAR antibody related to regulation of gene expression using ELISA technology.Data from the assay component BSK_4HAR was analyzed into 1 assay endpoint. This assay endpoint, BSK_4HAR, was analyzed with bidirectional fitting relative to DMSO as the negative control and baseline of activity. Using a type of binding reporter, gain or loss-of-signal activity can be used to understand changes in the signaling as they relate to the gene PLAUR. Furthermore, this assay endpoint can be referred to as a primary readout, because this assay has produced multiple assay endpoints where this one serves a signaling function. To generalize the intended target to other relatable targets, this assay endpoint is annotated to the cytokine intended target family, where the subfamily is plasmogen activator.
The levels of cell surface (or secreted, indicated by the prefix "s") biomarker endpoints were measured by ELISA. Overt cytotoxicity to cells in confluent adherent cultures (all systems other than the BT system) was assessed by measuring total protein levels using sulforhodamine B (SRB) staining in parallel cultures at the time of biomarker measurements, indicated as SRB endpoints. For proliferation assays for adherent cell types, individual cell types are cultured at sub-confluence and relative cell numbers quantified by SRB staining at time points optimized for each system (48 h: 3C and CASM3C systems; 72 h: BT and HDF3CGF systems; 96 h: SAg system). SRB was performed by staining cells with 0.1% SRB after fixation with 10% TCA and reading wells at 560 nm.Viability and proliferation of PBMC (T cells) was quantified by Alamar Blue reduction for the SAg and BT systems. For PBMC viability (referred to as PBMC Cytotoxicity within the assay endpoint names), cells were plated (75,000/well in a 96-well plate) and then chemical samples added for 1 h before addition of activators, SEB and TSST-1 (20 ng/mL final concentration each). Cells were incubated for 90 h. Then, Alamar Blue (20 uL/well) (Invitrogen, Cat DAL1100) was added for 6 h, and the plates were read with a fluorescence microplate reader at 546/580 nm (excitation/emission). For PBMC proliferation, cells were plated and activated as above but incubated for only 16 h prior to addition of Alamar Blue. Plates were read after 6 h.

| SMILES | outcome | AC50 |
| --- | --- | --- |
| CCOP(=S)(OCC)Oc1nc(Cl)n(C(C)C)n1 | inactive |  |
| COc1ccc(-c2ccccc2)cc1NNC(=O)OC(C)C | inactive |  |
| N#CN=C1SCCN1Cc1ccc(Cl)nc1 | inactive |  |
| CCOc1cc(C(C)(C)C)ccc1C1COC(c2c(F)cccc2F)=N1 (stereo not given) |  | 33 µM (active) |
| Nc1cnn(-c2ccccc2)c(=O)c1Cl | inactive |  |
| Cc1nc(N(C)C)nc(OC(=O)N(C)C)c1C | inactive |  |
| COP(=O)(OC)O/C(C)=C/C(=O)N(C)C | inactive |  |
| O=c1n(Cl)c(=O)n(Cl)c(=O)n1Cl | inactive |  |
| CC1(C)CCC(=Cc2ccc(Cl)cc2)C1(O)Cn1cncn1 (stereo not given) | inactive |  |
| CO/N=C(/C1=NOCCO1)c1ccccc1Oc1ncnc(Oc2ccccc2Cl)c1F |  | 15.5 µM (active) |
| CCCCOCN(C(=O)CCl)c1c(CC)cccc1CC |  | 38.8 µM (active) |
| CCSC(=O)N1CCCCCC1 | inactive |  |
| CCN(CC)C(=O)C(C)Oc1cccc2ccccc12 (stereo not given) | inactive |  |
| CC(C)=CC1C(C(=O)OCc2coc(Cc3ccccc3)c2)C1(C)C (stereo not given) | inactive |  |
| COP(=S)(OC)SCn1nnc2ccccc2c1=O | inactive |  |
| CCCCC(O)(Cn1cncn1)c1ccc(Cl)cc1Cl (stereo not given) | inactive |  |
| CCNP(=S)(OC)O/C(C)=C/C(=O)OC(C)C (stereo not given) | inactive |  |
| COCC(=O)N(c1c(C)cccc1C)C(C)C(=O)OC (stereo not given) | inactive |  |
| COC(=O)NC(=S)Nc1ccccc1NC(=S)NC(=O)OC | inactive |  |
| COCc1cnc(C2=NC(C)(C(C)C)C(=O)N2)c(C(=O)O)c1 (stereo not given) | inactive |  |

| SMILES | outcome | AC50 |
| --- | --- | --- |
| CCCN(CC)CC1COC2(CCC(C(C)(C)C)CC2)O1 (stereo not given) | inactive |  |
| CC(C)N1C(=O)N(c2ccccc2)CSC1=NC(C)(C)C |  | 31.7 µM (active) |
| CCOC(=O)C(C)OC(=O)c1cc(Oc2ccc(C(F)(F)F)cc2Cl)ccc1[N+](=O)[O-] (stereo not given) |  | 10 µM (active) |
| CS(=O)(=O)c1cc(C(F)(F)F)ccc1C(=O)c1cnoc1C1CC1 | inactive |  |
| COc1cc(OC)nc(NC(=O)NS(=O)(=O)c2ncccc2OCC(F)(F)F)n1 | inactive |  |
| CN=C=S | inactive |  |
| CCOP(=O)(OCC)Oc1nc(Cl)c(Cl)cc1Cl |  | 12 µM (active) |
| O=C1C2CC=CCC2C(=O)N1SC(Cl)(Cl)Cl (stereo not given) | inactive |  |
| C=CCOC(=O)C(C)(C)OC(=O)c1cc(-n2c(=O)cc(C(F)(F)F)n(C)c2=O)ccc1Cl |  | 6.97 µM (active) |
| N#Cc1c(Cl)cccc1Cl | inactive |  |
| Cc1ccc(N=CN(C)C=Nc2ccc(C)cc2C)c(C)c1 |  | 37.5 µM (active) |
| COCC(C)N(C(=O)CCl)c1c(C)csc1C (stereo not given) | inactive |  |
| Nc1c(Cl)c(Cl)nc(C(=O)O)c1Cl | inactive |  |
| CCOc1nc(C(Cl)(Cl)Cl)ns1 | inactive |  |
| CC(C)(C)C(=O)C(Oc1ccc(Cl)cc1)n1cncn1 (stereo not given) | inactive |  |
| CC(C)Oc1cccc(NC(=O)c2ccccc2C(F)(F)F)c1 | inactive |  |
| CCNC(=O)NC(=O)C(C#N)=NOC | inactive |  |
| O=P(O)(O)CCCl | inactive |  |
| OC(c1ccc(Cl)cc1)(c1ccc(Cl)cc1)C(Cl)(Cl)Cl |  | 31.4 µM (active) |
| CC(C)Nc1nc(Cl)nc(NC(C)C)n1 | inactive |  |
